# Test results from PubChem BioAssay (Tox21).
# A number with no mark means an inactive call. Inconclusive results are not listed. A call without a number means that no potency is given here. Calls of active or inactive are those of the source. Unless noted, calls follow the shape of the dose curve; as a rule, active = well fitted curve in the direction sought with a large enough effect in the repeat runs; inconclusive = weak or mixed curves; inactive = no such curve, though single readings can be large; an effect the other way counts as inactive or inconclusive.
# Experiments:
# [1] = qHTS assay to test for compound auto fluorescence at 535 nm (green) in HEK293 cells (AID 720680)
# [2] = qHTS assay to test for compound auto fluorescence at 460 nm (blue) in HEK293 cell free culture (AID 720681)
# How it was run: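 Test compounds were pinned into cell-free culture medium (DMEM with 10% FBS) and fluorescence was read directly at Ex/Em 405/460 nm. Signals were expressed as fluorescence equivalents of triamterene, with DMSO vehicle as control.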
# [3] = qHTS assay to test for compound auto fluorescence at 535 nm (green) in HEK293 cell free culture (AID 720682)
# How it was run: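 Intrinsic compound fluorescence is measured in culture medium containing 10% FBS, with excitation at 485 nm and detection at 535 nm, referenced to fluorescein.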
# [4] = qHTS assay to test for compound auto fluorescence at 590 nm (red) in HEK293 cell free culture (AID 720683)
# How it was run: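 Tox21 10K library compounds were pinned into cell-free DMEM with 10% FBS and fluorescence was read at excitation 540 nm. Activity is expressed as Rose Bengal sodium equivalency.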
# [5] = qHTS assay to test for compound auto fluorescence at 590 nm (red) in HepG2 cell free culture (AID 720684)
# How it was run: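 Readout: intrinsic compound fluorescence at 590 nm emission after 540 nm excitation, scaled to Rose Bengal sodium. Matrix was cell-free MEM with 10% FBS; DMSO vehicle wells served as control.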
# [6] = qHTS assay to test for compound auto fluorescence at 460 nm (blue) in HepG2 cell free culture (AID 720685)
# How it was run: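 Cell-free plates of MEM plus 10% FBS received 23 nL compound or DMSO vehicle; blue-channel (405/460 nm) intensity scored against triamterene as reference fluorophore.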
# [7] = qHTS assay to test for compound auto fluorescence at 535 nm (green) in HepG2 cell free culture (AID 720686)
# [8] = qHTS assay to test for compound auto fluorescence at 460 nm (blue) in HepG2 cells (AID 720687)
# How it was run: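 Cells (2,000/well in MEM with 10% FBS) attached overnight at 37 C, then were exposed to compound or DMSO for 1 hr at 37 C, 5% CO2. Fluorescence read at Ex/Em 405/460 nm, expressed as triamterene-equivalent signal.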
# [9] = molecular target: Glucocorticoid receptor (Homo sapiens) (UniProt P04150); assay: qHTS assay to identify small molecule agonists of the glucocorticoid receptor (GR) signaling pathway (AID 720691; active = well fitted activation curve with a large enough effect in the signal ratio in the repeat runs, not every such curve was filed as active; the % refers to the signal ratio)
# Sequence of Glucocorticoid receptor (Homo sapiens) (P04150 whole entry, looked up): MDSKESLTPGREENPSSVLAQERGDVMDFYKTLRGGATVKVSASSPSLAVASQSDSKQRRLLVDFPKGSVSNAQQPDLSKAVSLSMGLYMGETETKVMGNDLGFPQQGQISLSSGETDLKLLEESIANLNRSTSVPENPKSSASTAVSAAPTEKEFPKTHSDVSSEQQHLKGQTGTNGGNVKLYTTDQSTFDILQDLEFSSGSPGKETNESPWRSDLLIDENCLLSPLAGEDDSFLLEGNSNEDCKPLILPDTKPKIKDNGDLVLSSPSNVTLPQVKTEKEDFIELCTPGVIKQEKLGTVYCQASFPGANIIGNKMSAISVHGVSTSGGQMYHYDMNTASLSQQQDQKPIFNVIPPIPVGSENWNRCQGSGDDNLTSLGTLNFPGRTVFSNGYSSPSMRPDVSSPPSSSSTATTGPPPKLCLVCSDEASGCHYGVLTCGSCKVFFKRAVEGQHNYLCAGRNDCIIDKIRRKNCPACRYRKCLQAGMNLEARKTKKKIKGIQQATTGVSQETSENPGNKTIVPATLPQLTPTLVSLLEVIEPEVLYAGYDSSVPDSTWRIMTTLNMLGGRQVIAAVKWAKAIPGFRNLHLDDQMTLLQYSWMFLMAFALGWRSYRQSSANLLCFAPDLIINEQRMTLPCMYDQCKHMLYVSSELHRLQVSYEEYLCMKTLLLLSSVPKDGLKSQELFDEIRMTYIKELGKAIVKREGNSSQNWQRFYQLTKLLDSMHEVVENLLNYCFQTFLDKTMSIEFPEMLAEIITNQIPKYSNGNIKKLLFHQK
# How it was run: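 Cells: GR-bla HeLa, endogenous GR with stably integrated GRE-beta-lactamase reporter. Treatment 18 h, 37 C, compounds delivered in DMSO. Detection via LiveBLAzer B/G FRET substrate, 2 h RT, fluorescence intensity.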
# [10] = molecular target: Glucocorticoid receptor (Homo sapiens) (UniProt P04150); assay: qHTS assay to identify small molecule antagonists of the glucocorticoid receptor (GR) signaling pathway (AID 720692; active = well fitted inhibition curve with a large enough effect in the signal ratio in the repeat runs, not every such curve was filed as active; the % refers to the signal ratio)
# How it was run: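 Quantitative HTS in antagonist format: HeLa cells expressing endogenous GR and a stably integrated GRE-bla reporter, stimulated with 5 nM dexamethasone (final) alongside test compounds for 18 h.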
# [11] = qHTS assay to identify small molecule antagonists of the glucocorticoid receptor (GR) signaling pathway - cell viability counter screen (AID 720693); also: nearly all actives have a fitted effect of over 55% in size
# [12] = qHTS assay for identifying genotoxic compounds that show differential cytotoxicity against isogenic chicken DT40 cell lines with known DNA damage response pathways - Rev3 mutant cell line (AID 743014); also: nearly all actives have a fitted effect of over 55% in size; also: potency is read from the fitted curve at half-maximal effect
# [13] = qHTS assay to identify small molecule antagonists of the androgen receptor (AR) signaling pathway - cell viability counter screen (AID 743033; also: nearly all actives have a fitted effect of over 45% in size)
# [14] = qHTS assay to identify small molecule antagonists of the thyroid receptor (TR) signaling pathway - cell viability counter screen (AID 743064); also: nearly all actives have a fitted effect of over 50% in size
# How it was run: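 Same-well viability check: GH3.TRE-Luc cells stimulated with 1 nM T3 alongside test compound for 23.5 h, followed by CellTiter-Fluor fluorescence.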
# [15] = qHTS assay for identifying genotoxic compounds that show differential cytotoxicity against isogenic chicken DT40 cell lines with known DNA damage response pathways - wild type cell line (AID 743012); also: nearly all actives have a fitted effect of over 60% in size
# How it was run: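 Luminescent ATP viability signal (CellTiter-Glo, 30 min RT) recorded after wild type DT40 cells were incubated with compounds for 40 h at 37 C/5% CO2.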
# [16] = qHTS assay to identify small molecule antagonists of the androgen receptor (AR) signaling pathway using the MDA cell line - cell viability counter screen (AID 743041; also: nearly all actives have a fitted effect of over 45% in size)
# How it was run: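 qHTS viability read-out; MDA-kb2 AR-luc; R1881-stimulated; 16 h exposure at 37C, 0% CO2; CellTiter-Fluor, 30 min; fluorescence intensity.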
# [17] = qHTS assay for identifying genotoxic compounds that show differential cytotoxicity against isogenic chicken DT40 cell lines with known DNA damage response pathways - Rad54/Ku70 mutant cell line (AID 743015); also: nearly all actives have a fitted effect of over 60% in size
# [18] = molecular target: Androgen receptor (Homo sapiens) (UniProt P10275); assay: qHTS assay to identify small molecule antagonists of the androgen receptor (AR) signaling pathway (AID 743035; active = well fitted inhibition curve with a large enough effect in the signal ratio in the repeat runs, not every such curve was filed as active; the % refers to the signal ratio)
# Sequence of Androgen receptor (Homo sapiens) (P10275 whole entry, looked up): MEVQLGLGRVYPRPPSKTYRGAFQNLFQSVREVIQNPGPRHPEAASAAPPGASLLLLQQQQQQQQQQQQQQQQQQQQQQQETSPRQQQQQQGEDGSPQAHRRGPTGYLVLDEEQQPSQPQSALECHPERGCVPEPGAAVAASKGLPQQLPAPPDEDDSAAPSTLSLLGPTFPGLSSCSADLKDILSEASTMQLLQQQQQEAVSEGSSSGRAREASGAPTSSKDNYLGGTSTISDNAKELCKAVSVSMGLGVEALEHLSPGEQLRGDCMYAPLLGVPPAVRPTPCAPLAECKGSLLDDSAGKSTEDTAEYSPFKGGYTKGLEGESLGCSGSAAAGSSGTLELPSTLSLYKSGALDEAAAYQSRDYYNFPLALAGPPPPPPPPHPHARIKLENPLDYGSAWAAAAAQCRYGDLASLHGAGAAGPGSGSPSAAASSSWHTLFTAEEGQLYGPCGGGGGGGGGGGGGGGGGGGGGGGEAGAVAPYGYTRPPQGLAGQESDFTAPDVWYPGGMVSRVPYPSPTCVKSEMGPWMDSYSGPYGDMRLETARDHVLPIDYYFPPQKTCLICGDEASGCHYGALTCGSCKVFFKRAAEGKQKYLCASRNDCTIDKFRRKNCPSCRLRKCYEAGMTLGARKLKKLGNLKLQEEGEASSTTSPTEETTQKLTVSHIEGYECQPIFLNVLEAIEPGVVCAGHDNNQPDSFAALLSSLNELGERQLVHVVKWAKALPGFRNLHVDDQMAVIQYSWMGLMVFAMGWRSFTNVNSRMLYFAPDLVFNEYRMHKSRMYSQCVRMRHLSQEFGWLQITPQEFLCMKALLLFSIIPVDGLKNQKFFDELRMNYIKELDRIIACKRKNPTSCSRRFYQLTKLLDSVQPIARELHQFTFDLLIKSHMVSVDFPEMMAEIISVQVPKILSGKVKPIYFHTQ
# How it was run: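 Quantitative HTS of the Tox21 10K library used HEK293 AR-UAS-bla cells stimulated with R1881 alongside compound for 16 h at 37C, followed by beta-lactamase FRET detection (LiveBLAzer B/G, 2 h, RT).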
# [19] = molecular target: Androgen receptor (Homo sapiens) (UniProt P10275); assay: qHTS assay to identify small molecule agonists of the androgen receptor (AR) signaling pathway using the MDA cell line (AID 743040; also: nearly all actives have a fitted effect of over 20% in size)
# How it was run: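 Agonist activity is measured as luciferase luminescence in human MDA-kb2 cells whose MMTV reporter responds to both AR and GR. Compounds in DMSO incubate 16 h at 37C, 0% CO2, and ONE-Glo is read after 30 min.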
# [20] = molecular target: Androgen receptor (Homo sapiens) (UniProt P10275); assay: qHTS assay to identify small molecule antagonists of the androgen receptor (AR) signaling pathway using the MDA cell line (AID 743042; also: nearly all actives have a fitted effect of over 55% in size)
# How it was run: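 MDA-kb2 cells (human breast carcinoma, stably carrying an MMTV-luciferase reporter responsive to AR and GR) were plated at 3,000 cells/well and preincubated 5 hr at 37C, then given compound plus R1881 agonist for 16 h. ONE-Glo luminescence was read.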
compound,measurement,setting,value
COc1cc2c(cc1OC)-c1cc3ccc(OC)c(OC)c3c[n+]1CC2,outcome,[1],inactive
same,outcome,[2],inactive
same,outcome,[3],inactive
same,outcome,[4],inactive
same,outcome,[5],inactive
same,outcome,[6],inactive
same,outcome,[7],inactive
same,outcome,[8],inactive
same,Potency,[9],inactive
same,Potency,[10],inactive
same,outcome,[11],inactive
same,Potency,[12],49 µM (active)
same,outcome,[13],inactive
same,Potency,[14],inactive
CCOC(=O)c1ccccc1,outcome,[1],inactive
same,outcome,[2],inactive
same,outcome,[3],inactive
same,outcome,[4],inactive
same,outcome,[5],inactive
same,outcome,[6],inactive
same,outcome,[7],inactive
same,outcome,[8],inactive
same,Potency,[9],inactive
same,Potency,[10],inactive
same,outcome,[11],inactive
same,Potency,[15],inactive
same,outcome,[13],inactive
same,Potency,[16],inactive
same,Potency,[14],inactive
NS(=O)(=O)Cc1noc2ccccc12,outcome,[1],inactive
same,outcome,[2],inactive
same,outcome,[3],inactive
same,outcome,[4],inactive
same,outcome,[5],inactive
same,outcome,[6],inactive
same,outcome,[7],inactive
same,outcome,[8],inactive
same,Potency,[9],inactive
same,outcome,[11],inactive
same,Potency,[15],inactive
same,Potency,[12],inactive
same,Potency,[17],inactive
same,outcome,[13],inactive
same,Potency,[18],inactive
same,Potency,[19],inactive
same,outcome,[20],inactive
same,Potency,[14],inactive
Cc1c(N)c(=O)n(-c2ccccc2)n1C,"fluorescence, % of fluorescein",[1],-0.0771% [at 18.6 µM]
same,"fluorescence, % of fluorescent control",[2],0.0935% [at 18.6 µM]
same,activity change,[3],-0.102% [at 18.6 µM]
same,"fluorescence, % of fluorescent control",[4],0.419% [at 18.6 µM]
same,"fluorescence, % of Rose Bengal",[5],0.0086% [at 18.6 µM]
same,"fluorescence, % of fluorescent control",[6],-0.0617% [at 18.6 µM]
same,"fluorescence, % of fluorescein control",[7],-0.0689% [at 18.6 µM]
same,"fluorescence, % of fluorescent control",[8],-0.0556% [at 18.6 µM]
same,Potency,[10],inactive
same,outcome,[11],inactive
same,Potency,[15],inactive
same,Potency,[12],inactive
same,Potency,[17],inactive
same,outcome,[13],inactive
same,Potency,[16],inactive
Nc1ccccn1,outcome,[1],inactive
same,outcome,[2],inactive
same,outcome,[3],inactive
same,outcome,[4],inactive
same,outcome,[5],inactive
same,outcome,[6],inactive
same,outcome,[7],inactive
same,outcome,[8],inactive
same,Potency,[10],inactive
same,outcome,[11],inactive
same,Potency,[15],inactive
same,Potency,[12],inactive
same,Potency,[17],inactive
same,outcome,[13],inactive
same,Potency,[14],inactive
O=C(O)c1cn(C2CC2)c2cc(N3CCNCC3)c(F)cc2c1=O,"fluorescence, % of fluorescein",[1],-0.0935% [at 18.6 µM]
same,"fluorescence, % of fluorescent control",[2],-0.0136% [at 18.6 µM]
same,activity change,[3],0.0246% [at 18.6 µM]
same,"fluorescence, % of fluorescent control",[4],-0.102% [at 18.6 µM]
same,"fluorescence, % of Rose Bengal",[5],0.543% [at 18.6 µM]
same,"fluorescence, % of fluorescent control",[6],0.0229% [at 18.6 µM]
same,"fluorescence, % of fluorescein control",[7],0.0355% [at 18.6 µM]
same,"fluorescence, % of fluorescent control",[8],-0.0408% [at 18.6 µM]
same,Potency,[9],inactive
same,Potency,[10],inactive
same,outcome,[11],inactive
same,outcome,[13],inactive
same,Potency,[16],inactive
same,Potency,[14],inactive
C=C[Si](OC(C)=O)(OC(C)=O)OC(C)=O,outcome,[1],inactive
same,outcome,[2],inactive
same,outcome,[3],inactive
same,outcome,[4],inactive
same,outcome,[5],inactive
same,outcome,[6],inactive
same,outcome,[7],inactive
same,outcome,[8],inactive
same,Potency,[9],inactive
same,outcome,[11],inactive
same,Potency,[12],61.1 µM (active)
same,outcome,[13],inactive
same,Potency,[18],inactive
same,Potency,[19],inactive
same,Potency,[16],inactive
same,outcome,[20],inactive
same,Potency,[14],inactive
CO/N=C(\C(=O)N[C@@H]1C(=O)N2C(C(=O)O)=C(CSc3nc(=O)c(O)nn3C)CS[C@H]12)c1csc(N)n1,outcome,[1],inactive
same,outcome,[2],inactive
same,outcome,[3],inactive
same,outcome,[4],inactive
same,outcome,[5],inactive
same,outcome,[6],inactive
same,outcome,[7],inactive
same,outcome,[8],inactive
same,Potency,[10],inactive
same,outcome,[11],inactive
same,Potency,[15],inactive
same,Potency,[17],inactive
same,outcome,[13],inactive
same,Potency,[16],inactive
same,Potency,[14],inactive
CCN(Cc1ccccc1)c1ccccc1,outcome,[1],inactive
same,outcome,[2],inactive
same,outcome,[3],inactive
same,outcome,[4],inactive
same,outcome,[5],inactive
same,outcome,[6],inactive
same,outcome,[7],inactive
same,outcome,[8],inactive
same,outcome,[11],inactive
same,Potency,[15],inactive
same,Potency,[12],inactive
same,Potency,[17],inactive
same,outcome,[13],inactive
same,Potency,[18],inactive
same,Potency,[19],inactive
same,Potency,[16],inactive
same,outcome,[20],inactive
Cc1ncc(COP(=O)(O)O)c(C=O)c1O,outcome,[1],inactive
same,outcome,[2],inactive
same,outcome,[3],inactive
same,outcome,[4],inactive
same,outcome,[5],inactive
same,outcome,[6],inactive
same,outcome,[7],inactive
same,outcome,[8],inactive
same,Potency,[10],inactive
same,outcome,[11],inactive
same,Potency,[17],inactive
same,outcome,[13],inactive
same,Potency,[16],inactive
same,Potency,[14],inactive
CCC(=O)OCc1ccccc1,outcome,[1],inactive
same,outcome,[2],inactive
same,outcome,[3],inactive
same,outcome,[4],inactive
same,outcome,[5],inactive
same,outcome,[7],inactive
same,outcome,[8],inactive
same,Potency,[9],inactive
same,Potency,[10],inactive
same,Potency,[12],inactive
same,Potency,[17],inactive
same,outcome,[13],inactive
same,Potency,[14],inactive
CCC1C(=O)OCC1Cc1cncn1C (stereo unspecified),outcome,[1],inactive
same,outcome,[2],inactive
same,outcome,[3],inactive
same,outcome,[4],inactive
same,outcome,[5],inactive
same,outcome,[6],inactive
same,outcome,[7],inactive
same,outcome,[8],inactive
same,outcome,[11],inactive
same,Potency,[15],inactive
same,Potency,[12],inactive
same,Potency,[17],inactive
same,outcome,[13],inactive
same,Potency,[16],inactive
same,Potency,[14],inactive
OCCc1ccccn1,outcome,[1],inactive
same,outcome,[2],inactive
same,outcome,[3],inactive
same,outcome,[4],inactive
same,outcome,[5],inactive
same,outcome,[7],inactive
same,outcome,[8],inactive
same,Potency,[9],inactive
same,Potency,[10],inactive
same,outcome,[11],inactive
same,Potency,[15],inactive
same,Potency,[12],inactive
same,Potency,[17],inactive
same,outcome,[13],inactive
same,Potency,[16],inactive
same,Potency,[14],inactive
CC(C)[C@H]1CC[C@@H](C)CC1=O,outcome,[1],inactive
same,outcome,[2],inactive
same,outcome,[3],inactive
same,outcome,[4],inactive
same,outcome,[5],inactive
same,outcome,[6],inactive
same,outcome,[7],inactive
same,outcome,[8],inactive
same,outcome,[11],inactive
same,Potency,[15],inactive
same,Potency,[17],inactive
same,outcome,[13],inactive
same,Potency,[14],inactive
